According to PubChem BioAssay (Tox21):
Where “and” joins values, the source holds several entries; their conditions need not be identical. Equal entries are not always repeated. Results filed as inconclusive are left out. Where a call stands in place of a potency, no number is given. Some structures have more than one record in an assay (separate samples or runs), and their calls can disagree. Calls of active or inactive are those of the source. Calls follow the shape of the full dose curve.
Potency is read from the fitted curve at half-maximal effect.

Assay: qHTS assay for small molecule disruptors of the mitochondrial membrane potential - cell viability (AID 720634); also: nearly all actives have a fitted effect of over 20% in size
Details: HepG2 viability, ATP luminescence (CellTiter-Glo), 1 h; series mostly up to 83.2 µM
From the text: U.S. Tox21 Program National Center for Advancing Translational Sciences [NCATS] NIH Chemical Genomics Center [NCGC] U.S. Environmental Protection Agency [EPA] National Institutes of Environmental Health Sciences [NIEHS] National Toxicology Program [NTP] U.S. Food and Drug Administration [FDA] Tox21 Assay Overview: Mitochondrial membrane potential (MMP), one of the parameters for mitochondrial function, is generated by mitochondrial electron transport chain that creates an electrochemical gradient by a series of redox reactions. This gradient drives the synthesis of ATP, a crucial molecule for various cellular processes. Measuring MMP in living cells is commonly used to assess the effect of chemicals on mitochondrial function; decreases in MMP can be detected using lipophilic cationic fluorescent dyes. […] The dye accumulates in the mitochondria of healthy cells as aggregates, with red fluorescence. The mitochondrial potential decreases and the dye could not accumulate in the mitochondria and remains in the cytoplasm in monomers, with green fluorescence. In addition to the mitochondrial potential assay, these cells were also used to test the cytotoxicity by determining the cell viability in the culture based on the quantitation of ATP present. The cytotoxicity was measured in the same assay well of MMP assay.
Tox21 Assay Protocol Summary: 2,000 HepG2 cells in 5 uL/well were dispensed into black, clear-bottom 1536-well plates using a Multidrop Combi (Thermo Scientific) dispenser. The assay plates were incubated for an overnight at 37 C to allow cells to attach to the wells, followed by the transfer of 23 nL compound or DMSO vehicle by a pin tool (Kalypsys). The plates were incubated for 1 hr at 37 C and 5% CO2, followed by the addition of 5 uL of 2X m-MPI dye into each well using Flying Reagent Dispenser (Aurora Discovery) and then CellTiter-Glo reagent was added at 4 uL/well and incubated 30 min at room temperature. Then luminescence intensity was quantified on a ViewLux CCD-based plate reader.
With `NCCNCCO` the Potency was “inactive”. In the case of `Brc1cc2ccccc2c2ccccc12`, the Potency is reported as “inactive”. In the case of `CC(=O)c1ccc([N+](=O)[O-])cc1`, the Potency is reported as “inactive”. For `Nc1ccc(N=Nc2ccccc2)c(N)c1`, the Potency was 47.5 µM (active). For `O=C(/C=C/c1ccccc1)OCCc1ccccc1`, the Potency was “inactive”. With `O=C(/C=C/c1ccc(O)c(O)c1)O[C@@H]1C[C@@](OC(=O)/C=C/c2ccc(O)c(O)c2)(C(=O)O)C[C@@H](O)[C@@H]1O` the Potency was “inactive”. For `CC(C)(C)C(=O)C(=O)O`, the Potency was “inactive”. For `O=C(O)CCc1nc(-c2ccccc2)c(-c2ccccc2)o1`, the Potency was “inactive”. In the case of `CCOC(=O)[C@H](CCc1ccccc1)N[C@@H](C)C(=O)N(CC(=O)O)C1Cc2ccccc2C1`, the Potency is reported as “inactive”. For `CCOc1cccc(-n2cc(C(=O)N3CCN(c4cc(C(=O)O)c5ccccc5c4)CC3)nc2-c2ccc(C)cc2)c1`, the Potency was “inactive”. In the case of `COc1cc(Nc2c(C#N)cnc3cc(OCCCN4CCN(C)CC4)c(OC)cc23)c(Cl)cc1Cl`, the Potency is reported as “inactive”. With `CO[C@]1(NC(=O)CSC(F)F)C(=O)N2C(C(=O)O)=C(CSc3nnnn3CCO)CO[C@H]21` the Potency was “inactive”. In the case of `O=C1C(=O)c2ccccc2C(O)=C1C1CCC(c2ccc(Cl)cc2)CC1` (stereo not given), the Potency is reported as “inactive”. In the case of `CCC(OCCCOC)OC(C)=O` (stereo not given), the Potency is reported as “inactive”. In the case of `C[C@]12CC[C@@H]3c4ccc(O)cc4CC[C@H]3[C@@H]1CC[C@@H]2OC(=O)CCC1CCCC1`, the Potency is reported as “inactive and 61.1 µM (active)”. For `O=C1c2ccccc2C(=O)N1CCc1noc(-c2ccc(CN3CCCCCC3)s2)n1`, the Potency was “inactive”. For `O=C(OC(=O)c1ccccc1)c1ccccc1`, the Potency was “inactive”. In the case of `COc1ccccc1N1CCN(CCCCNC(=O)c2ccc(-c3ccc(C(C)=O)cc3)cc2)CC1`, the Potency is reported as “inactive”. In the case of `CC1=C(CC=O)C(C)(C)CCC1`, the Potency is reported as “inactive”. For `C[C@@]12CCC[C@H]1[C@@H]1CC[C@H]3C[C@@H](O)CC[C@]3(C)[C@H]1CC2`, the Potency was “inactive”. In the case of `CCCC(C(=O)OCCN(CC)CC)(c1ccccc1)c1ccccc1`, the Potency is reported as “inactive”. In the case of `CCN(CC)CCNC(=O)COc1ccc(OC)cc1`, the Potency is reported as “inactive”. For `Cc1cccc(N(C)C(=S)Oc2ccc3c(c2)CCC3)c1`, the Potency was “inactive”. With `CCCCCCCCCCC(=O)O` the Potency was “inactive”. With `COc1ccccc1N1CCN(CC(O)COc2cccc3ccccc23)CC1` (stereo not given) the Potency was “inactive”. With `CC(C)=CC(=O)C=C(C)C` the Potency was “inactive”. For `NNC(=O)CP(=O)(c1ccccc1)c1ccccc1`, the Potency was “inactive”. For `CC(C)C=O`, the Potency was “inactive”. With `CN1C(=O)OC(C)(C)C1=O` the Potency was “inactive”. For `CCCCCC[C@@H](O)C/C=C\CCCCCCCC(=O)OCC(O)CO` (stereo not given in full), the Potency was “inactive”. In the case of `CCCCCCCCC(CCCCCC)C(=O)O` (stereo not given), the Potency is reported as “inactive”. For `CC(O)c1ccccc1` (stereo not given), the Potency was “inactive”. For `CC(CO)CO`, the Potency was “inactive”. In the case of `CN1CCCN=C1COC(=O)C(O)(c1ccccc1)C1CCCCC1` (stereo not given), the Potency is reported as “inactive”. With `CCCC(=O)C(=O)O` the Potency was “inactive”. In the case of `Nc1cccc2c1CN(C1CCC(=O)NC1=O)C2=O` (stereo not given), the Potency is reported as “inactive”. For `FC(F)(F)c1ccccc1Cl`, the Potency was “inactive”. For `Oc1ccc(Cl)c2cccnc12`, the Potency was “inactive”. In the case of `CC(=O)N/N=C/c1ccc([N+](=O)[O-])o1`, the Potency is reported as “inactive”. In the case of `CCCCCCCCCCCCCCN(CCO)CCO`, the Potency is reported as “inactive”.
